Active and inactive are the calls of the source. How the source made its calls: active means hit-call score of the fitted dose curve at least 0.9, where 1 is the maximum; inactive means score below 0.9.

Read-out in the test: Bcl-2 (BID) gene, BID (gene 637)
The test can be described thus: LTEA_HepaRG_BID: Life Technologies and Expression Analysis (LTEA) Assay for Bcl-2 (BID) gene using HepaRG (AID 2283476). The note with it: mRNA level, 48 h; actives raise or lower the signal. On the procedure:
LTEA_HepaRG is a cell based, multiplexed-readout assay that uses HepaRG, a human liver cell line, with measurements taken at 48 hours after chemical dosing on a 96-well plate.LTEA_HepaRG_BID is one of 102 assay component(s) measured in the LTEA HepaRG cell culture assay. It is a marker of Cell proliferation, survival, death.Data from the assay component LTEA_HepaRG_BID was analyzed into 1 endpoint. This assay endpoint, LTEA_HepaRG_BID, was analyzed with bidirectional fitting relative to DMSO as the negative control and baseline of activity. Using a type of inducible reporter, measures of mRNA induction for gain or loss-of-signal activity can be used to understand regulation of transcription factor activity. To generalize the intended target to other relatable targets, this assay endpoint is annotated to the cell cycle intended target family, where the subfamily is Cell proliferation, survival, death.
A total of 1060 chemcials from the ToxCast library were tested in eight-point concentration-response experiments. Cell culture and cytotoxicity assays were conducted at Thermo Fisher Scientific's Custom Services facility (Madison, WI). A single lot of human HepaRG cells (Thermo Fisher Scientific, Frederick, MD) was used for the cell culture experiments. 96-well format collagen type I coated plates of human HepaRG cells were prepared using established methods. Briefly, cryopreserved HepaRG cells were thawed, plated at a density of approximately 100,000 cells/well in HepaRG Thaw, Plate, and General Purpose media (HPRG770, Thermo Fisher Scientific), and incubated for 48 hours. 0.5% DMSO was selected as vehicle control to balance the requisite need of DMSO in HepaRG cultures to maintain differentiation (for example, baseline metabolism, proportions of hepatocytes vs. cholangiocytes), while enabling further hepatic receptor pathway activation (for example, PXR and CAR) in response to chemical exposure. 48 hours after plating, the culture medium was replaced with HepaRG Serum-Free Incudtion Media. Cells were exposed to each test chemical in duplicate and maintained in CO2 incubators for another 48 hours. Chemical plates were thawed to room temperature and 200x concentrations of treatment groups were prepared. 8-point conentration-reponse curves were made with the highest exposure at 100 uM, followed by half-log dilutions, all in 0.5% DMSO. Each test plate contained variouse controls, induction positive controls (1mM phenobarbital), cytotoxicity positive controls ([…] aflatoxin B1), vehicle controls (0.5% DMSO), and total lysis controls (0.5% DMSO). Cell morphology images were taken using an Essen IncuCyte FLR automated microscope, with six 96-well plates imaged in about 24 minutes. Images were captured and exported and JPEG files. Spent culture media was transfered to black-well plates for the LDH assay, and remaining media was sorted at -80 C for later use. Cells were treated with RLT buffer and frozen until shipped for gene expression analysis. Total RNA was isolated from the cell suspension in 75 uL of Buffer RLT (Qiagen, Germantown, MD 20874) by Quintiles/Expression Analysis (Durham, NC) using a custom isolation procedure. Total RNA from each plate well was transferred to a preamplification plate. Fluidigm's 96.96 Dynamic ArrayTM (Fluidigm, Amsterdam, the Netherlands) technology was used for gene expression analyses by quantitative reverse transcription polymerase chain reaction (qRT-PCR, performed by Quintiles/Expression Analysis, Durham, NC)89. Standard TaqManTM Assays (Applied Biosystems/ThermoFisher Scientific, Foster City, CA) were used to assess the expression of 93 genes selected based on their selectivity and sensitivity to important hepatic receptors known to be modulated by environmental chemicals; importance in human hepatocyte functionality; and hepatotoxicity. […]
Consider `C=C(C)C(=O)OCCC(F)(F)C(F)(F)C(F)(F)C(F)(F)C(F)(F)C(F)(F)F`, for which the compound was called inactive.
For the compound `O=C(OCCOCCOC(=O)c1ccccc1)c1ccccc1`, the compound was classed as inactive.
As for `CC(=O)NC1(c2cccc(F)c2)CCN(CC[C@@]2(c3ccc(Cl)c(Cl)c3)CN(c3ccccc3)C(=O)CO2)CC1`, the result was inactive.
On to `Nc1cccc2c(N)cccc12`, for which the call was inactive.
In the case of `CN1CCC[C@H]1c1cccnc1`, the outcome was inactive.
Still for that read-out and setting: under `CC(=O)CC(C)(C)O` stands “inactive”.
`CCCCCCC(=O)O`: the call was inactive.
In the case of `N#C[C@@H]1CC(F)(F)CN1C(=O)CNC1CC2CCC(C1)N2c1ncccn1` (stereo not given in full), the outcome was inactive.
`O=C(O)c1ccccc1C(c1ccc(O)cc1)c1ccc(O)cc1`: the compound was called inactive.
With `CCCCCCCCOC(=O)CCCCCCCCC(=O)OCCCCCCCC`, the outcome was inactive.
As to `CCCCCCCC(=O)O`, the compound was called inactive.
Turning to `CCCCC(CC)COC(=O)CCCCC(=O)OCc1ccccc1` (stereo not given), the result was inactive.
`CC(C)(C)c1cccc(C(C)(C)C)c1O`: the call was inactive.
In the case of `COC(=O)CCCCC(=O)OC`, the result was inactive.
On to `CCC(=C(c1ccc(O)cc1)c1ccc(OCCN(C)C)cc1)c1ccccc1`, for which the result was inactive.
The same measure, in the same setting: the same measure for `CC[C@H](c1ccc(O)cc1)[C@@H](CC)c1ccc(O)cc1`: “inactive”; for `COc1ccc([N+](=O)[O-])cc1N`: “inactive”.
For `CC1=C(/C=C/C(C)=C/C=C/C(C)=C/C(=O)O)C(C)(C)CCC1`, the compound was called inactive.
Still for that read-out and setting: the same measure for `CCCCCCCCCCCCc1ccccc1S(=O)(=O)O`: “inactive”; for `NC(=O)N1C(=O)C(C(=O)c2cc(Cl)cs2)c2cc(F)c(Cl)cc21` (stereo not given): “inactive”.
Turning to `CCN(CC)CCNc1ccc(CNC=O)c2sc3ccc(OC)cc3c(=O)c12`, the call was inactive.
For `CCc1ccc(CCOc2ccc(CC3SC(=O)NC3=O)cc2)nc1` (stereo not given), the result was inactive.
`CC(C)CCCCCCOC(=O)CCCCC(=O)OCCCCCCC(C)C`: the compound was classed as inactive.
In the case of `CCCCCCCCCCCCCCCS(=O)(=O)Oc1ccccc1`, the call was inactive.
On to `CC#C[C@]1(O)CC[C@H]2[C@@H]3CCC4=CC(=O)CCC4=C3[C@@H](c3ccc(N(C)C)cc3)C[C@@]21C`, for which the AC50 (usually the midpoint of the concentration-response curve, whichever way the signal moves) is 6.74 µM (active).
Take `C#C[C@]1(O)CC[C@H]2[C@@H]3CCC4=CC(=O)CC[C@@H]4[C@H]3CC[C@@]21C`: the compound was called inactive.
For `Cc1cc(CCN2CCN(c3nsc4ccccc34)CC2)cc2c1NC(=O)CC2(C)C`, the compound was classed as inactive.
With `CN1CCN(c2ccccc2/C=C2\SCCN(c3ccc(Cl)c(Cl)c3)C2=O)CC1`, the AC50 is 83.9 µM (active).
Regarding `O=[N+]([O-])c1ccc(O)cc1`, the result was inactive.
For the compound `COCC(C)O` (stereo not given), the outcome was inactive.
As to `CCCCOCCO`, the compound was classed as inactive.
Regarding `Oc1cccc(O)c1`, the result was inactive.
As to `Oc1cc2ccccc2c2ccccc12`, the result was inactive.
Still for that read-out and setting: the same measure for `CCC(C)(C)C1CCC(O)CC1` (stereo not given): “inactive”.
As to `COCC(C)OCC(C)O` (stereo not given), the compound was called inactive.
On the same count and under the same terms, the same measure for `CC(C)(C)c1cc(C(C)(C)C)c(O)c(C(C)(C)C)c1`: “inactive”; for `C[C@@H]1C[C@H]2[C@@H]3CCC4=CC(=O)C=C[C@]4(C)[C@@]3(F)[C@@H](O)C[C@]2(C)[C@@]1(O)C(=O)COP(=O)(O)O`: “inactive”; for `OC1CCC(C2CCCCC2)CC1` (stereo not given): “inactive”.
Same read-out and setting: under `c1ccc2c(c1)Cc1ccccc1-2` stands “inactive”; under `CCOC(=O)CC(O)(CC(=O)OCC)C(=O)OCC`, “inactive”.

Values taken from PubChem BioAssay (EPA / NIEHS).
